Test results published in PubChem BioAssay AID1159580 (chemical genetic matrix, 2015).
About 2,000 (36%) of roughly 5,500 compounds were called active. Not shown: some 18% with an inconclusive outcome. Some of the results follow. A number with no mark means an inactive call. No stated cut-off is given here; in the data, active means normalized growth mostly below about 0.91 (no sharp cut-off); inconclusive means no clear call, values can overlap the other calls; inactive means mostly above about 0.92.

Assay: chemical genetic growth profiling, strain panel (AID 1159580);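 further: tested at 20 µM; growth read once vehicle control cultures reached saturation at 30 °C; 1 = growth at the plate median or of vehicle wells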
Conditions: S. cerevisiae deletion strains, growth OD

For `NC[C@@H]1O[C@H](C23CC4CC(CC(C4)C2)C3)Cc2c1ccc(O)c2O`, the normalized growth (locus YAL040C, strain CLN3, stronger effect = lower value) was 0.954, the normalized growth (locus YER002W, strain NOP16, stronger effect = lower value) was 0.998 and the normalized growth (locus YMR263W, strain SAP30, stronger effect = lower value) was 1. For the same compound, the normalized growth (locus YMR307W, strain GAS1, stronger effect = lower value) was 0.414 (active), the normalized growth (locus YNL128W, strain TEP1, stronger effect = lower value) was 0.995 and the normalized growth (locus YNL175C, strain NOP13, stronger effect = lower value) was 1.03. For the same compound, the normalized growth (locus YNL197C, strain WHI3, stronger effect = lower value) was 1.03, the normalized growth (locus YNL224C, strain SQS1, stronger effect = lower value) was 1.09 and the normalized growth (locus YOR083W, strain WHI5 (second series), stronger effect = lower value) was 1.01. For the same compound, the normalized growth (locus YPL055C, strain LGE1, stronger effect = lower value) was 0.599 (active).
